Compound activity deposited in PubChem BioAssay by National Center for Advancing Translational Sciences (NCATS).
KCNH2 WT inh: inhibitors of human wildtype KCNH2 potassium channel; hit rate 0.37% among 340,000; U2OS, BacMam KCNH2, thallium flux FluxOr; stronger effect = lower value; activity change, % at 1.84 µM;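 active means maximum activity change below -70%; inconclusive means maximum activity change between -70% and -50%; inactive means maximum activity change above -50%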
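U2OS cells were transduced with wild-type KCNH2 virus (2.03 x 10^8 / mL) for 4 h at room temperature, then cultured overnight at 37 C. Thallium flux was read with FluxOr dye. Rate constants were normalized to DMSO controls.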
Akt phos inh: blocks phosphorylation of Akt; Neuro2A IGF-stimulated pAkt S473 HTRF, 20 min; stronger effect = lower value; activity change, % for hits at 50 µM; hit rate 0.32% among 360,000; in the data active means activity change below about -80%; inconclusive means mostly about -51% to -80%
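Single-point screen (50 µM final compound) in Neuro2A cells stimulated 20 min with 6 nM IGF at 37 deg C. After lysis, Ser473-phosphorylated Akt read by HTRF (ex 330 nm, em 615/665 nm) as the 665/615 ratio.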
RXFP1 antag: blocks the human relaxin receptor RXFP1; Q9HBX9; HEK293-RXFP1, relaxin-stimulated cAMP HTRF, 30 min; stronger effect = lower value; activity change, negative = inhibition, % at 57.5 µM; hit rate 0.59% among 350,000; AID 1259400;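 active means activity change of -60% or lower, but not beyond a set lower limit; inconclusive means change between -60% and -40%, or beyond the set limit; inactive means change above -40%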
RXFP1 agonist: RXFP1 (human) receptor agonism. Q9HBX9. HEK293T-RXFP1 cAMP TR-FRET, 30 min; response scale: percent of porcine relaxin response, buffer zero. Potency, µM (series often up to 57.5 µM), usual class: activators. hit rate 0.3% among 370,000; active means well fitted activation curve with a large enough effect; inconclusive means small, poorly fitted or top-dose-only effect; further: nearly all actives have a fitted effect of over 60% in size
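cAMP rise read by TR-FRET after 30 min, 37C compound exposure (up to 58 uM) in RXFP1-transfected HEK293 cells with Ro 20174 present. EC50 from Hill-equation fits, with 29 nM porcine relaxin as 100% and buffer as basal.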
KCNH2 3.1 inh: KCNH2 3.1 (human) potassium channel inhibition. U2OS KCNH2 3.1, thallium flux FluxOr; stronger effect = lower value. hit rate 0.95% among 340,000. AID 720553. activity change, % (tested at about 1.8 µM);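 active means maximum activity change below -70%; inconclusive means maximum activity change from -70% to -50%; inactive means maximum activity change above -50%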;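 further: thallium influx rate constant from kinetic fluorescence after stimulation buffer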
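Steps: virus added to U2OS suspension (4 h, RT, dark); medium with 10% FBS added, cells plated, 37 C overnight; FluxOr/Red40 loading buffer 45 min RT; stimulation buffer, 2 min kinetic read; rate constant normalized.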
Of the large screens only hits and unclear results are named; the others gave an inactive call. This is a sample that favours compounds with a hit; in the whole collection about 1.7% have one here.

CCc1cccc2c(C(=O)COC(=O)[C@@H]3CC(O)CN3S(=O)(=O)c3ccccc3[N+](=O)[O-])c[nH]c12 (stereo partly drawn)	RXFP1 antag -80.0 (no result: RXFP1 agonist)
CCCCOC(=O)CSc1n[nH]c(=O)[nH]c1=O	Akt phos inh -124%
Cc1ccc(CS(=O)(=O)c2ncc(Cl)c(C(=O)Nc3nc4ccc(C)cc4s3)n2)cc1	none (no result: KCNH2 WT inh, Akt phos inh, RXFP1 antag, KCNH2 3.1 inh)
Cc1ccc(C(=O)N/C(=C/c2cccs2)C(=O)NCCCn2ccnc2)cc1	KCNH2 WT inh -209.4, KCNH2 3.1 inh -81.5
Cc1cc(C)nc(N/C(=N\S(=O)(=O)Cc2ccccc2)Nc2cccc(Cl)c2C)n1	Akt phos inh -118%
CCCNC(=O)N1C2=NC(C(=O)OC)=C(C(=O)OC)[C@@H]3N(Cc4ccccc4)c4ccccc4[C@]23C[C@H]1CO	none (no result: RXFP1 antag, RXFP1 agonist)
Cc1c(-c2ccccc2)[nH]n2c(=O)c3c(nc12)CCCC3	KCNH2 3.1 inh -92 (no result: RXFP1 antag)
COc1cccc(/C=N/Nc2nnc3c(n2)[nH]c2ccccc23)c1OC	RXFP1 antag -60.6
CCOC(=O)Cc1csc(SCC(=O)c2c(N)n(CC(C)C)c(=O)n(C)c2=O)n1	none
O=C(CCCCCn1c(=S)[nH]c2ccc(N3CCOCC3)cc2c1=O)NCc1ccc(Cl)cc1	RXFP1 antag -92.4
CCCCN1C(=N)N([C@@H](C)CN2CCC[C@H]2CN2C(N)=NC[C@H]2CC(C)C)C[C@H]1Cc1ccccc1	none (no result: RXFP1 antag, RXFP1 agonist)
CCCNS(=O)(=O)c1ccc(OCC(=O)Nc2ccccc2F)cc1	Akt phos inh -102%
Cc1cn(S(=O)(=O)c2ccc(Br)c3ccccc23)cn1	RXFP1 agonist 22.4µM (no result: KCNH2 WT inh, Akt phos inh, RXFP1 antag, KCNH2 3.1 inh)
C=CCn1c(=O)c2ccccc2n2c(Sc3nnnn3-c3ccccc3)nnc12	Akt phos inh -109.9%
Cc1ccc(C(=O)Nc2nc(-c3ccc4c(c3)OCCO4)cs2)o1	RXFP1 antag inconclusive (no result: RXFP1 agonist)
COc1cc(C(C#N)N2N=C(c3ccccc3)CC2c2ccccc2)ccc1O (stereo not drawn)	Akt phos inh -113%
COC(=O)c1[nH]c2ccc(Br)cc2c1NC(=O)CN1CCCc2ccccc21	none
CCOc1c(C)cnc2c1c(=O)n(CC(=O)NCC1CCCO1)c(=O)n2C (stereo not drawn)	none
Cc1cc(NC(=O)C(C)SCC(=O)Nc2cc(C(F)(F)F)ccc2N2CCOCC2)no1 (stereo not drawn)	RXFP1 antag -72
O=C(NCCN1CCOCC1)c1cc(-c2cccs2)on1	KCNH2 3.1 inh -172.0
NC(=O)CSCc1ccc(Br)cc1	none
CCOC(=O)CC(=O)CSc1ncnc2c1oc1ccccc12	RXFP1 agonist 0.794µM
O=C1/C(=C\c2ccccc2)CN(C(=O)CCN2CCCCC2)C/C1=C/c1ccccc1	RXFP1 antag inconclusive, KCNH2 3.1 inh -75 (no result: RXFP1 agonist)
CCCCCCOc1ccc(N2C(=O)CC(N3CCN(CCN=CC4C(=O)CC(C)(C)CC4=O)CC3)C2=O)cc1 (stereo not drawn)	none
O=C(CN1CCN(Cc2ccccc2)CC1)Nc1ccccc1-c1ccccc1	KCNH2 WT inh -74.3
OC1(c2ccc(F)cc2)CSC(=Nc2cccnc2)N1Cc1ccco1 (stereo not drawn)	RXFP1 antag -62.0
O=C(c1cccs1)N1N=C(c2ccccc2)CC1c1ccccc1O (stereo not drawn)	none
Cc1ccccc1C(=O)OCc1nnc(-c2ccc(Cl)cc2)o1	KCNH2 3.1 inh -76.7
O=[N+]([O-])c1ccc(CN2CCN(c3ccc([N+](=O)[O-])cc3)CC2)cc1	KCNH2 WT inh -73.3
Cn1c(=O)c2sccc2n2c(CCC(=O)N3CCN(c4cccc(Cl)c4)CC3)nnc12	none (no result: KCNH2 WT inh, Akt phos inh, RXFP1 antag, KCNH2 3.1 inh)
COc1ccc2nc(NC(=O)Cn3cnc4c(=O)n(C)c(=O)n(C)c43)sc2c1	KCNH2 3.1 inh inconclusive
CCOC(=O)c1ccccc1NC(=O)c1cccnc1	none
CC1CN(CCOc2cccc(Oc3ccccc3)c2)CC(C)O1 (stereo not drawn)	none
Cc1ccc(-c2cn(-c3ccccc3)c(=S)[nH]2)cc1C	RXFP1 antag -76.6
O=C(c1ccc(Cl)cc1)C1CCCN(Cc2cccn2-c2ccccn2)C1 (stereo not drawn)	KCNH2 WT inh -109, KCNH2 3.1 inh -105
Oc1c(C=Nc2ccccc2)sc2ccccc12	RXFP1 antag -70
CC1CN(CCCCOc2cccc(Oc3ccccc3)c2)CC(C)O1 (stereo not drawn)	RXFP1 antag -64
COc1ccc(NC(=O)C2CCCC2)cc1S(=O)(=O)N1CCOCC1	none
CCOC(=O)N1CCN(C(=O)c2cc3ccc(OC)cc3[nH]2)CC1	none
Cc1cnc(C(=O)Nc2cccc3cccnc23)cn1	Akt phos inh -109%
Cc1ccc(-c2nc(N)sc2CC(=O)OCC(=O)NCCC(C)C)cc1	none
Cc1ccc(Cn2c(SCCN3CCCCC3)nc3c2c(=O)[nH]c(=O)n3C)cc1	KCNH2 3.1 inh -94.8
Cc1ccc(-n2cccn2)c(CN2CCCC(C(=O)c3sccc3C)C2)c1 (stereo not drawn)	RXFP1 antag inconclusive
COc1ccc(/C(O)=C2/C(=O)C(=O)N(CCCN3CCOCC3)C2c2ccc(C(C)C)cc2)cc1 (stereo not drawn)	none
COc1cccc(/C=C/C(=O)N2CCN(c3ccccn3)CC2)c1	none
O=C(CSCc1ccc(Br)cc1)NCCc1ccccc1	none
COc1ccccc1OCC(=O)NC1CC(C)(C)NC(C)(C)C1	none
Cc1cccc(Nc2nc(N)c([N+](=O)[O-])c(N3CCC(C)CC3)n2)c1	RXFP1 antag -68.7
CCc1cc2c(SC(C)C(=O)NC3CCCC3)ncnc2s1 (stereo not drawn)	none (no result: RXFP1 agonist)
COc1ccc(CCNC(=S)NNC(=O)c2c(Br)c(C)nn2C)cc1OC	KCNH2 3.1 inh -75
COc1ccc(-c2cc(C(=O)NCc3ccc(Cl)cc3)no2)cc1OC	Akt phos inh -92%
COc1ccccc1-c1noc(CCC(=O)Nc2cccc(C(F)(F)F)c2)n1	Akt phos inh -104.8%
Cc1ccc(-n2nc3c(=O)n(CCCC(=O)NCc4ccc(F)cc4)nc(C)c3c2C)cc1	none
Cc1csc(SCC(=O)c2c(N)n(CC(C)C)c(=O)n(C)c2=O)n1	KCNH2 WT inh -325.2
O=C(NCc1ccco1)c1cccc(NS(=O)(=O)c2cccc(F)c2)c1	none
COc1ccc(CCNC(=O)CCCn2nc(C)n3ccnc3c2=O)cc1OC	RXFP1 agonist inconclusive
